33 molecules from PubChem BioAssay (Tox21) can be followed below.

Assay [1] in a line: qHTS assay to identify small molecule antagonists of the thyroid receptor (TR) signaling pathway - cell viability counter screen (AID 743064). Further: nearly all actives have a fitted effect of over 50% in size. Further: potency means the concentration at half of the fitted maximal effect. An outline of the steps:
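Same-well viability check: GH3.TRE-Luc cells stimulated with 1 nM T3 alongside test compound for 23.5 h, followed by CellTiter-Fluor fluorescence.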
In general terms: In qHTS, concentration-response curves come from the screen itself.

The nature of assay [2]: qHTS assay to identify small molecule antagonists of the thyroid receptor (TR) signaling pathway (AID 743065). Further: nearly all actives have a fitted effect of over 55% in size. Further: potency means the concentration at half of the fitted maximal effect. An outline of the steps: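 Antagonism measured as loss of luciferase signal in GH3 cells stably carrying a TRE-luciferase reporter, co-treated with compound and T3 (1 nM final) for 23.5 h at 37 C. Viability was read in the same well by CellTiter-Fluor.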
Assay [3] has as its system thyroid hormone receptor (rat, GH3 cells). In words: qHTS assay to identify small molecule agonists of the thyroid receptor (TR) signaling pathway (AID 743066; calls by dose curve).
A short description of assay [4]: qHTS assay to identify small molecule antagonists of the estrogen receptor alpha (ER-alpha) signaling pathway - cell viability counter screen (AID 743074; calls by dose curve;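 further: HEK293 cells carrying ER-alpha-UAS-bla reporter stimulated with 17beta-estradiol; nearly all actives have a fitted effect of over 45% in size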).
The nature of assay [5]: qHTS assay to identify small molecule antagonists of the estrogen receptor alpha (ER-alpha) signaling pathway using the BG1 cell line - cell viability counter screen (AID 743081).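 Further: compound given together with 17beta-estradiol as the ER stimulus; series mostly up to about 70 µM; nearly all actives have a fitted effect of over 45% in size.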
Assay [6] has as its target Aromatase (Homo sapiens) (UniProt P11511). In words: qHTS assay to identify aromatase inhibitors (AID 743083). Further: series mostly up to about 70 µM; nearly all actives have a fitted effect of over 55% in size.
For assay [7], the target named is Estrogen receptor (Homo sapiens) (UniProt P03372). In words: qHTS assay to identify small molecule agonists of the estrogen receptor alpha (ER-alpha) signaling pathway (AID 743075; calls by dose curve).
Estrogen receptor (Homo sapiens), sequence (P03372 whole entry, looked up): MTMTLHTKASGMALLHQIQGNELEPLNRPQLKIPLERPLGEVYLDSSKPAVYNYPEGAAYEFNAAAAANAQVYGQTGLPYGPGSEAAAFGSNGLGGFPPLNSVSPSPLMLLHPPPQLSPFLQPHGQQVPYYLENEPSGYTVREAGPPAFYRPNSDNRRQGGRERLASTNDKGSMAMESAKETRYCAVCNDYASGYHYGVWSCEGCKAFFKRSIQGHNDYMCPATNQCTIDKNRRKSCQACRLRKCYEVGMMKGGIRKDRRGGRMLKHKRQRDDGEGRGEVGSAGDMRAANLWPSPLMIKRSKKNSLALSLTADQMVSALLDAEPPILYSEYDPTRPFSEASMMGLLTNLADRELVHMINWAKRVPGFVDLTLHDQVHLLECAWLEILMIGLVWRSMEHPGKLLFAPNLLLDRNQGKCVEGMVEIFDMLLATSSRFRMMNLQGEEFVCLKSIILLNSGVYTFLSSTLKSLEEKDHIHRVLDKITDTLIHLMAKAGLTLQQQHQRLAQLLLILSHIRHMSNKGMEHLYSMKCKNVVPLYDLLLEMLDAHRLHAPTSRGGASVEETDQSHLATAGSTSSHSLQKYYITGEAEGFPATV
The target is the same in assay [8]. In words: qHTS assay to identify small molecule agonists of the estrogen receptor alpha (ER-alpha) signaling pathway using the BG1 cell line (AID 743079). Further: nearly all actives have a fitted effect of over 20% in size.
The nature of assay [9]: qHTS assay to identify small molecule antagonists of the estrogen receptor alpha (ER-alpha) signaling pathway using the BG1 cell line (AID 743080; calls by dose curve;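 further: BG1 cells stimulated with 17beta-estradiol alongside compound; series mostly up to about 70 µM; nearly all actives have a fitted effect of over 25% in size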). An outline of the steps: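 After 5 days in phenol-red-free 10% charcoal-stripped FBS medium, BG1-Luc-4E2 cells were seeded, left 24 h at 37 C, co-treated with compounds and 17beta-estradiol for 21.5 h, then assayed for viability and luciferase.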

Assay [10] concerns the target Estrogen receptor (Homo sapiens) (UniProt P03372). The assay can be described thus: qHTS assay to identify small molecule antagonists of the estrogen receptor alpha (ER-alpha) signaling pathway (AID 743069; active means well fitted curve in the direction sought with a large enough effect in the signal ratio in the repeat runs, not every such curve was filed as active; the % refers to the signal ratio). Summed up: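 Compound effects are measured against 17beta-estradiol stimulation in HEK293 cells with a UAS-controlled beta-lactamase reporter for ER-alpha. Exposure lasts 18 hr at 37C; LiveBLAzer B/G FRET substrate follows for 2 hr at room temperature.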

SMILES strings stand for the structures. Results filed as inconclusive are left out. Values without a mark were called inactive. The source made the active and inactive calls. Unless noted, the call rests on the fitted dose curve; in most records, active means well fitted curve in the direction sought with a large enough effect in the repeat runs; inconclusive means weak or mixed curves; inactive means no such curve, though single readings can be large; an effect the other way counts as inactive or inconclusive.

Aromatase (Homo sapiens), sequence (P11511 whole entry, looked up): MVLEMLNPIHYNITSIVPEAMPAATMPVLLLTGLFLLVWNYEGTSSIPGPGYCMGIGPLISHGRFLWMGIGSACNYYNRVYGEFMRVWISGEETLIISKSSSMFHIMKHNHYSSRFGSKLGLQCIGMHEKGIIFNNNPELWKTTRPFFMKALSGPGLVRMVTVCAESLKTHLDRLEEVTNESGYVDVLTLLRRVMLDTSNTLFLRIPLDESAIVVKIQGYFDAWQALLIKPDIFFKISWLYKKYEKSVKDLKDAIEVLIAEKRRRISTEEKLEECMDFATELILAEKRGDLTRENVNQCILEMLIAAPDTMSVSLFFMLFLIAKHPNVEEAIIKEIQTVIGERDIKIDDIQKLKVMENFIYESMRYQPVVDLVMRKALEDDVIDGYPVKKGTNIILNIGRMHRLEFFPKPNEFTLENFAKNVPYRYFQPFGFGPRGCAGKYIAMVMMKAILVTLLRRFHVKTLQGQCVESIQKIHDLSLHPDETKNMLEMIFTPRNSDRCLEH

Consider `OCCN(CCO)c1cccc(Cl)c1`, for which the Potency result in [1], in assay [2] and in assay [6] was “inactive” in each case. Moreover, the molecule was called inactive in assay [3], in [4] and in assay [5].

As to `CC(S)C(=O)NCC(=O)O` (stereo not drawn), the Potency entry in assay [1], in assay [2] and in assay [6] was “inactive” each time. Besides, the molecule was classed as inactive in assay [3], in assay [4] and in assay [5].

For the molecule `COc1ccc(OC)c(Cl)c1`, the Potency result in assay [1], in assay [2] and in assay [6] was “inactive” in each case. The call in assay [3], in [4] and in assay [5] was inactive.

`CN(CCOc1ccc(NS(C)(=O)=O)cc1)CCc1ccc(NS(C)(=O)=O)cc1`: the Potency entry in assay [1], in assay [2], in assay [8], in assay [9] and in assay [6] was “inactive” each time. The molecule was classed as inactive in assay [3], in assay [4], in assay [7] and in assay [5].

As to `CC(=O)N[C@@H](CCC(=O)O)C(=O)O`, the Potency entry in assay [1], in assay [2] and in [6] was “inactive” in each case. For the same molecule, the molecule was classed as inactive in assay [3], in [4] and in [5].

With `Nc1ncnc(Nc2ccccc2)n1`, the Potency entry in assay [1], in assay [2] and in [6] was “inactive” each time. Moreover, the outcome in [3], in assay [10], in assay [4], in assay [7] and in assay [5] was inactive.

As to `C[Si](C)(C)C`, the Potency result in assay [1], in assay [2] and in assay [6] was “inactive” throughout. Also, the call in assay [3], in [4] and in assay [5] was inactive.

Regarding `COc1ccc(C2CNC(=O)C2)cc1OC1CCCC1` (stereo not drawn), the Potency entry in assay [1], in assay [2] and in [6] was “inactive” each time. The molecule was called inactive in assay [3], in assay [4] and in [5].

Take `CC(=O)Nc1ccc(S(=O)(=O)Cl)cc1`: the Potency result in assay [1], in assay [2] and in assay [6] was “inactive” throughout. Also, the outcome in assay [3], in assay [4] and in assay [5] was inactive.

In the case of `CCN1CCc2nc(N)oc2CC1`, the Potency entry in [1], in [2], in assay [8], in assay [9] and in assay [6] was “inactive” each time. Besides, the molecule was called inactive in [3], in assay [4], in [7] and in [5].

Regarding `O=C(OCC1(COC(=O)c2cccnc2)CCCC(COC(=O)c2cccnc2)(COC(=O)c2cccnc2)C1O)c1cccnc1`, the Potency result in assay [1], in assay [2] and in assay [6] was “inactive” each time. The molecule was classed as inactive in [3], in assay [4] and in assay [5].

`Nc1nnc(-c2cccc(Cl)c2Cl)c(N)n1`: the Potency result in assay [1], in [2] and in assay [6] was “inactive” in each case. In addition, the molecule was called inactive in assay [3], in [4] and in assay [5].

In the case of `O=C(CCN1CCN(CCO)CC1)N1c2ccccc2Sc2ccc(C(F)(F)F)cc21`, the Potency in assay [1] is 13.3 µM (active); in assay [2], 21.1 µM (active). Moreover, the molecule was called inactive in assay [3], in assay [10] and in assay [7]. For the same molecule, the Potency entry in assay [8], in assay [9] and in [6] was “inactive” throughout.

Regarding `CC(CO)c1ccccc1` (stereo not drawn), the Potency result in assay [1], in assay [2], in assay [9] and in assay [6] was “inactive” throughout. For the same molecule, the call in assay [3], in assay [10], in assay [4], in assay [7] and in assay [5] was inactive.

Consider `Cc1c(I)c(=O)n(-c2ccccc2)n1C`, for which the Potency entry in assay [1], in assay [2], in [8], in assay [9] and in [6] was “inactive” each time. The molecule was classed as inactive in [3], in [10], in assay [7] and in [5].

As for `Cc1ccccc1N=O`, the Potency entry in assay [1] and in assay [2] was “inactive” each time. Besides, the call in assay [3], in [4] and in [5] was inactive.

With `CNC(=O)[C@H]1O[C@@H](n2cnc3c(NCc4cc(Cl)ccc4OCc4cc(C)no4)ncnc32)[C@H](O)[C@@H]1N`, the Potency result in assay [1], in assay [2], in assay [8], in [9] and in [6] was “inactive” in each case. For the same molecule, the outcome in assay [3], in assay [10], in [7] and in assay [5] was inactive.

For `Nc1cccc(O)c1`, the Potency entry in [1], in assay [2], in assay [9] and in assay [6] was “inactive” in each case. Also, the molecule was called inactive in [3], in assay [10], in assay [7] and in [5].

With `CCOCCOCCOCC`, the Potency result in [1], in assay [2] and in assay [6] was “inactive” each time. In addition, the call in [3], in assay [4] and in assay [5] was inactive.

On to `CCO[Si](CCCS)(OCC)OCC`, for which the Potency entry in assay [1], in assay [2] and in assay [6] was “inactive” throughout. The result in assay [3], in assay [4] and in [5] was inactive.

In the case of `On1nnc2ccccc21`, the Potency result in assay [1], in assay [2], in assay [8], in assay [9] and in assay [6] was “inactive” throughout. The call in assay [3], in assay [10], in assay [7] and in [5] was inactive.

In the case of `CCN(CC)CC(=O)Nc1c(C)cccc1C`, the Potency entry in assay [1] and in assay [2] was “inactive” each time. The outcome in assay [3], in [4] and in assay [5] was inactive.

As for `O=C1CCCC(=O)O1`, the Potency entry in assay [1], in assay [2], in [8], in assay [9] and in assay [6] was “inactive” each time. In addition, the molecule was called inactive in [3], in [10], in [7] and in assay [5].

For `CCCC/C=C\CCCCCCCCCC=O`, the Potency result in assay [1], in [2] and in [6] was “inactive” throughout. In addition, the outcome in [3], in [4] and in assay [5] was inactive.

As for `Cc1cccc(C)c1NC(=O)c1ccccc1C(=O)O`, the Potency entry in assay [1], in assay [2], in assay [9] and in assay [6] was “inactive” throughout. The outcome in [3], in assay [10], in assay [4], in [7] and in assay [5] was inactive.

As for `COC(=O)CCc1ccc(OCC(O)CNC(C)C)cc1` (stereo not drawn), the Potency entry in [1], in assay [2] and in assay [6] was “inactive” in each case. Also, the molecule was called inactive in [3], in assay [4] and in [5].

Regarding `CCCCCOC(=O)CCC`, the Potency entry in [1], in [2] and in assay [6] was “inactive” in each case. Further, the molecule was called inactive in [3], in assay [4] and in [5].

Consider `O=C1c2cccc3c2[C@H](CCC3)CN1[C@@H]1CN2CCC1CC2`, for which the Potency in assay [1] was 23.7 µM (active); in assay [2] it was 18.8 µM (active). Also, the molecule was classed as inactive in assay [3], in [4] and in [7]. In addition, the Potency result in assay [8] and in assay [6] was “inactive” in each case.

For the molecule `BrCCCCCBr`, the Potency result in [1], in assay [2], in assay [8], in assay [9] and in assay [6] was “inactive” in each case. Besides, the result in [3], in assay [10], in [7] and in [5] was inactive.

For `CCCCCCCCCCl`, the Potency result in assay [1], in assay [2] and in assay [6] was “inactive” in each case. Besides, the call in assay [3], in assay [4] and in assay [5] was inactive.

On to `CC(C)NCC(O)COc1cccc2[nH]ccc12` (stereo not drawn), for which the Potency result in assay [1], in assay [2] and in [6] was “inactive” in each case. The call in assay [3], in assay [4] and in [5] was inactive.

With `CC1COc2ccccc2N1` (stereo not drawn), the Potency entry in [1], in [2] and in assay [6] was “inactive” each time. Besides, the call in assay [3], in [4] and in assay [5] was inactive.

As for `CCCCCCCCCC(C)=O`, the Potency result in assay [1], in assay [8], in [9] and in assay [6] was “inactive” each time. Further, the molecule was classed as inactive in assay [3], in assay [10], in assay [4], in assay [7] and in assay [5].
